Test results published in PubChem BioAssay AID743060 (The Scripps Research Institute Molecular Screening Center, 2013).

Experiment: inhibitors of T. brucei MetRS aminoacylation, late-stage follow-up, biochemical, radioactivity, round 1 (AID 743060)
Details: purified enzyme, radiolabel aminoacylation, scintillation, 2 h; at 1 µM; stronger effect = higher value

SMILES | inhibition
O=C(NCc1nc2ccccc2[nH]1)C1=C[C@@H](c2ccccc2)C[C@@H](OCc2ccc(CO)cc2)O1 | 44.6%
O=C(Cn1cc(C(=O)C2CC2)c2ccccc21)Nc1cccc(C(F)(F)F)c1 | 3.65%
COc1ccc(NC(=O)CSc2nnc3c4cc(C)ccc4n(C)c3n2)cc1 | -3.06%
C[C@H](O)[C@@H]1C(=O)N2CCc3c([nH]c4ccccc34)[C@@H]2C[C@@H]1N(C)Cc1ccc2c(c1)OCO2 | 1.98%
O=C(NCCc1nc2ccccc2[nH]1)c1ccc(Cl)cc1Cl | 61.9%
O=C1[C@@H]2Cc3c([nH]c4ccccc34)C(c3cccc([N+](=O)[O-])c3)N2C(=O)CN1CCCO (some centres undefined) | 63.2%
CC(C)c1nc2ccc(C(=O)N(C)CCc3nc4ccc(F)cc4[nH]3)cc2o1 | -1.99%
COc1ccc(CCN(C(=O)c2cccc(F)c2)C2CC(=O)N(c3ccc(Br)cc3)C2=O)cc1 (centres undefined) | -5.29%
COc1ccccc1NS(=O)(=O)c1cccc(NC(=O)Nc2ccccc2)c1 | 57%
O=C(C[C@H]1C(=O)N(Cc2ccccc2)C[C@@H]1c1ccc(Br)cc1)Nc1ccc(Br)cc1 | 55.7%
COc1ccccc1NC(=O)CSc1nnc2c(n1)[nH]c1ccc(C)cc12 | 19.1%
COc1ccc(CCN(C(=S)Nc2ccccc2)C2CC(=O)N(c3ccc(Cl)cc3)C2=O)cc1 (centres undefined) | 92.7%
CCOC(=O)N1CCC(Nc2c(Nc3ccc(F)cc3)c(=O)c2=O)CC1 | 28.4%
COc1ccccc1NC(=O)Cn1cc(C(=O)C(=O)N2CCOCC2)c2ccccc21 | -14.4%
O=C(N/C(=C\c1cccnc1)c1nc2ccccc2[nH]1)c1cccc(Br)c1 | 14.4%
COc1cccc(NC(=O)CSc2nnc3c(n2)[nH]c2ccc(C)cc23)c1 | 97.7%
Cn1c(CCNC(=O)c2ccc(Cl)cc2)nc2ccccc21 | 10.9%

SMILES | inhibition
CCc1ccc2[nH]c3nc(SCC(=O)NCc4cccc(OC)c4)nnc3c2c1 | 4.75%
O=C1CC(N(CCc2ccccc2)C(=S)Nc2ccccc2)C(=O)N1c1ccc(Br)cc1 (centres undefined) | 84.2%
CC(C)OCCCN1CC(=O)N2C(c3cccc([N+](=O)[O-])c3)c3[nH]c4ccccc4c3C[C@H]2C1=O (some centres undefined) | 50%
O=C(CC=NOCc1ccc([N+](=O)[O-])cc1)Nc1ccc(Cl)cc1 | 28.6%
CC(=O)N(CCc1ccccc1)C1CC(=O)N(c2ccc(Br)cc2)C1=O (centres undefined) | -12.2%
CC(C)(C)[C@H]1C=C(C(=O)NCc2nc3ccccc3[nH]2)O[C@@H](OCc2ccc(CO)cc2)C1 | 21.6%
CC(=O)c1c[nH]c(C(=O)NCc2cccc(C(F)(F)F)c2)c1 | 44.6%
Cc1[nH]c2ccc(Br)cc2c(=O)c1CN1CCCCCC1 | 19.4%
O=C1CC(SCc2nc3ccccc3[nH]2)C(=O)N1c1cccc(Cl)c1 (centres undefined) | 19.7%
O=C(C(=O)N1CCOCC1)c1cn(CC(=O)N2CCCc3ccccc32)c2ccccc12 | -6%
CC(=O)c1ccc(N2CCN(C(=O)CCCn3c(=O)[nH]c4ccc(Br)cc4c3=O)CC2)cc1 | 68.1%
O=C(CC=NOCc1ccc([N+](=O)[O-])cc1)Nc1ccc(Br)cc1 | 32.2%
O=C(Cn1cc(C(=O)COc2ccccc2)c2ccccc21)Nc1cccc(C(F)(F)F)c1 | -5.73%
CCN(CC)C(=O)C(=O)c1cn(CC(=O)Nc2cccc(OC)c2)c2ccccc12 | 41.4%
Cc1ccc2[nH]c3nc(SCC(=O)Nc4ccc(C(F)(F)F)cc4)nnc3c2c1 | 21.3%
O=C(NCc1nc2ccccc2[nH]1)C1=C[C@H](c2ccccc2)C[C@H](OCc2ccc(CO)cc2)O1 | 7.32%
O=C(CSC1CC(=O)N(c2cccc(Cl)c2)C1=O)Nc1ccc(Br)cc1 (centres undefined) | 23.7%
